In ChEMBL document CHEMBL4513146, “CO-ADD screening of Karazin Kharkiv National University (Ukraine) compounds”:
Entries with a potency or affinity are not part of this list.

Legend:
[1] = test system: Klebsiella pneumoniae; conditions: Concentration 32 ug.mL-1;; ASSAY_TEST Inhibition of Bacterial Growth; detection method Absorption (OD600); MEDIA CAMHB; plate type 384well; NBS; CORNING #3640; time 18 hr
[2] = test system: Candida albicans; conditions: Concentration 32 ug.mL-1; ASSAY_TEST Inhibition of Fungal Growth; detection method Absorption (OD530)
[3] = test system: Cryptococcus neoformans; conditions: Concentration 32 ug.mL-1; ASSAY_TEST Inhibition of Fungal Growth; detection method Resazurin; Absorption (OD600-OD570); plate type 384well; NBS; CORNING #3640

SMILES | Inhibition [1] | Inhibition [2] | Inhibition [3]
COc1ccc(NC(=O)Cn2nc3ccc(-c4ccccc4)nn3c2=O)cc1 | 5.42% | 2.69% | -8.43%
Cc1ccc(-c2ccc3nn(CC(=O)Nc4ccc(Cl)c(C(F)(F)F)c4)c(=O)n3n2)cc1C | 0.66% | 5.4% | -13.03%
Cc1ccc(Cl)cc1NC(=O)Cn1c(=O)c2nnc(C(C)C)n2c2ccccc21 | 5.77% | 3.52% | -16.4%
CC1CCCN(c2nccn3c(=O)n(CC(=O)Nc4ccc(F)cc4F)nc23)C1 (stereo not given) | -1.65% | 1.98% | -8.2%
CCC(C)NC(=O)c1ccc2c(=O)n(CCC(C)C)c3nn(CC#N)c(=O)n3c2c1 (stereo not given) | 14.77% | 0.65% | -22.02%
COc1ccc(-c2cc3c4nn(CC(=O)N5CCCc6ccccc65)c(=O)n4ccn3n2)cc1 | 10.34% | 3.82% | -13.79%
CCc1nnc2ccc(S(=O)(=O)N(Cc3ccccc3)c3ccccc3)cn12 | 4.93% | 2.38% | -7.97%
COc1cccc(C(=O)CSc2nnc3c(=O)n(-c4ccc(F)cc4)ccn23)c1 | 7.79% | 2.89% | -4.94%
Cc1cc(C)cc(NC(=O)Cn2nc3c4cc(-c5ccc(C)c(C)c5)nn4ccn3c2=O)c1 | 6.91% | 7.8% | -17.96%
COc1cccc(CN(c2ccc(F)c(F)c2)S(=O)(=O)c2ccc3nncn3c2)c1 | 0.45% | 4.56% | -8.9%
COc1cccc(-n2ccn3c(SCC(=O)Nc4ccc(F)cc4F)nnc3c2=O)c1 | 3.3% | 4.17% | -12.76%
COc1cc(NC(=O)Cn2nc3c(Oc4ccccc4)nccn3c2=O)cc(OC)c1OC | 10.24% | 3.29% | -9.79%
CCc1nnc2c(SCC(=O)Nc3ccccc3Br)nc3ccccc3n12 | 11.72% | 2.39% | -22.99%
Cc1ccc(NC(=O)Cn2c(=O)c3nnc(C(C)C)n3c3ccccc32)cc1C | 11.54% | 4.79% | -12.38%
Cc1ccc(Cl)cc1NC(=O)Cn1nc2c3c4c(sc3ncn2c1=O)CCCCC4 | 13.99% | 1.16% | -31.5%
Cc1cccc(NC(=O)CSc2nnc3c4cc(-c5ccccc5)nn4ccn23)c1C | 7.23% | 5.25% | -12.53%
Cc1nnc2c(SCC(=O)Nc3ccc(F)cc3F)nc3ccccc3n12 | 16.48% | 0.69% | -22.98%
CC(C)CCn1c(=O)c2ccc(C(=O)NC3CCCC3)cc2n2c(=O)n(CC#N)nc12 | 12.37% | 2.41% | -21.13%
CCc1ccccc1Sc1nccn2c(=O)n(CC(=O)NCc3cccs3)nc12 | -0.44% | 4.04% | -9.94%
COc1ccccc1NC(=O)Cn1nc2c3c4c(sc3ncn2c1=O)CCCC4 | 5.77% | 0.98% | -22.92%
COc1cc(NC(=O)Cn2nc3c4c5c(sc4ncn3c2=O)CCCC5)cc(OC)c1OC | 9% | 0.11% | -14.64%
CCCCNC(=O)Cn1nc2n(Cc3ccco3)c(=O)c3sccc3n2c1=O | 5.33% | 0.44% | -11.54%
O=C(CSc1nnc2c(=O)n(-c3ccc(F)cc3)ccn12)N1CCN(c2ccc(F)cc2)CC1 | -5.39% | -0.55% | -6.2%
CCCN(C)c1nccn2c(=O)n(CC(=O)Nc3cccc(Br)c3)nc12 | 8.58% | 1.99% | -9.25%
COc1cccc(-n2ccn3c(SCC(=O)c4ccc(F)cc4)nnc3c2=O)c1 | 12.25% | 2.59% | -11.08%

SMILES | Inhibition [1] | Inhibition [2] | Inhibition [3]
Cc1ccc(-c2ccc3nnc(CCC(=O)NCc4ccc(Br)cc4)n3n2)cc1 | 19% | 1.12% | -7.91%
Cc1cccc(C)c1NC(=O)CSc1nnc2c3cc(-c4ccc(F)cc4)nn3ccn12 | -6.3% | 4.52% | -11.19%
Cc1cccc(Sc2nccn3c(=O)n(CC(=O)N4CCN(c5ccccc5)CC4)nc23)c1 | 4.67% | 0.98% | -15.76%
CSc1cccc(NC(=O)Cn2nc3ccc(-c4ccc(C)c(C)c4)nn3c2=O)c1 | -6.08% | 28.21% | -10.99%
COc1cc(-c2nnc3c(=O)n(Cc4ccc(Cl)cc4)ccn23)cc(OC)c1OC | 11.02% | -0.08% | -21.41%
O=S(=O)(c1ccc2nncn2c1)N(Cc1cccc(F)c1)c1ccc(F)c(F)c1 | 13.11% | 5.52% | -5.3%
Cc1ccc(NC(=O)CSc2nnc3c(=O)n(-c4ccc(C)c(C)c4)ccn23)c(Cl)c1 | 12.06% | 0.25% | -10.04%
O=c1c2nn(Cc3ccc(F)cc3)c(=O)n2ccn1-c1ccccc1 | 9.86% | 2.87% | -6.47%
Cc1ccc(-c2cc3c4nn(CC(=O)Nc5ccc6c(c5)OCO6)c(=O)n4ccn3n2)cc1C | 2.27% | 33.95% | -8.66%
O=C(Cn1nc2c(Oc3ccccc3)nccn2c1=O)Nc1ccccc1F | -3.78% | -2.47% | -4.07%
Cc1ccc(Sc2nccn3c(=O)n(CC(=O)N4CCN(c5ccccc5F)CC4)nc23)c(C)c1 | 9.62% | 0.22% | -25.75%
CCOc1ccccc1NC(=O)Cn1nc2c(Sc3ccc(C)cc3C)nccn2c1=O | 5.52% | -0.73% | -9.54%
O=c1c2nnc(SCc3ccc(Cl)cc3)n2ccn1-c1ccc(F)cc1 | 9.2% | 1.38% | -5.79%
Cc1nnc2ccc(S(=O)(=O)N(Cc3cccc(F)c3)c3ccc(Cl)cc3)cn12 | 10.33% | -0.68% | -10.1%
CSc1ccc(CNC(=O)Cn2nc3c(N4CCOCC4)nccn3c2=O)cc1 | 9.81% | 3.79% | -7.62%
COc1ccccc1NC(=O)Cn1nc2c(SCc3ccccc3)nccn2c1=O | 0.49% | 5.7% | -17.11%
CCc1nnc2c(S(=O)(=O)N(Cc3cccc(C)c3)c3cccc(Cl)c3)cccn12 | 3.49% | 3.58% | -6.66%
CCCCn1c(=O)c2sccc2n2c(=O)n(CC(=O)N3CCCC(C(=O)OCC)C3)nc12 (stereo not given) | -2.03% | -3.31% | -9.46%
N#CCn1nc2n(Cc3ccccc3)c(=O)c3ccccc3n2c1=O | 8.96% | -1.85% | -7.48%
CC(C)CCNC(=O)Cn1nc2n(Cc3ccco3)c(=O)c3sccc3n2c1=O | 8.27% | 3.16% | -8.69%
CC1CC(C)CN(c2nccn3c(=O)n(CC(=O)NCc4ccccc4Cl)nc23)C1 (stereo not given) | 9.46% | -0.66% | -5.61%
O=C(Cn1nc2c(Oc3ccccc3)nccn2c1=O)Nc1ccc(F)cc1F | 0.94% | -1.91% | -7.74%
CCOc1ccc(-n2ccn3c(SC(C)C(=O)Nc4cc(OC)cc(OC)c4)nnc3c2=O)cc1 (stereo not given) | 7.45% | 1.5% | -3.58%
COc1ccc(-c2cc3c4nn(CC(=O)Nc5ccccc5Cl)c(=O)n4ccn3n2)cc1 | 4.39% | 6.88% | -15.65%
CCCc1ccc(S(=O)(=O)Nc2ccc3nncn3n2)cc1 | 8.2% | 1.65% | -5.43%
